PLK1 PBD block: PLK1 (human) polo-box domain binding inhibition; Plk1 PBD binding of FITC phosphopeptide, fluorescence polarization; AID 720504; Potency, µM, most hits filed as inhibitors; P53350; actives 2.8% (n = 360,000); also: series mostly up to about 57 µM; nearly all actives have a fitted effect of over 65% in size
TrxR1 inh: rat TrxR1 inhibition; O89049; recombinant rTrxR1, NADPH fluorescence consumption, selenite substrate; Potency, µM (doses to about 114 µM), most hits filed as inhibitors; actives 1% (n = 390,000); also: nearly all actives have a fitted effect of over 65% in size
Target sequence (O89049 whole entry, looked up): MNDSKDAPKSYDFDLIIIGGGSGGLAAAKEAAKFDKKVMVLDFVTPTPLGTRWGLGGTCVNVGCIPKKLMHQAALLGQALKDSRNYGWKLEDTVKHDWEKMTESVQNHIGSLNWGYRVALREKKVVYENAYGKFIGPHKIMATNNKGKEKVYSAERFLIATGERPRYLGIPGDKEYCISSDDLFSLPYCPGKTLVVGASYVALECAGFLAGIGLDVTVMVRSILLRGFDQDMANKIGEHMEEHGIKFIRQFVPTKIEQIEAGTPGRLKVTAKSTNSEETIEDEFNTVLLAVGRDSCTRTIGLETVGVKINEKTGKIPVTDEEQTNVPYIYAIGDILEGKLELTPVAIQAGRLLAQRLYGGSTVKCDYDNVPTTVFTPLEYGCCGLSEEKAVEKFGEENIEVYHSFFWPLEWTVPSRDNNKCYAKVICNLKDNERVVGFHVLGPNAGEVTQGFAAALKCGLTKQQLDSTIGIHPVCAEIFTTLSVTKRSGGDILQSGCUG
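Rat TrxR1 (90 nM in the dispensed reagent) was pre-reduced with 400 uM NADPH for 5 min at room temperature, then incubated with compound for 15 min. After 400 uM selenite was added, NADPH fluorescence (Ex 340/Em 450 nm) was followed for 8 min.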
Sfp inh: blocks B. subtilis Sfp PPTase activity. Potency, µM, actives largely listed as inhibitors. Biochemical Sfp PPTase activity, qHTS. Q9F4F7. actives 3.5% (n = 310,000);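 also: the enzyme is Sfp with the accession as filed and its product quenches rhodamine fluorescence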
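Compounds were incubated with enzyme (final 15 nM) for 15 min at room temperature before substrate addition started the reaction. Fluorescence at 525 nm excitation, 598 nm emission was recorded immediately and after 30 minutes.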
mIDH1 inhibitor: inhibitors of human mutant IDH1 R132H. IDH1-R132H enzyme, NADPH consumption, diaphorase/resazurin fluorescence. Potency, µM (doses to about 76.6 µM), usual class: inhibitors. actives 0.093% (n = 390,000); also: nearly all actives have a fitted effect of over 65% in size
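IDH1-R132H (0.5 ug/mL dispensed) in pH 7.5 Tris buffer was preincubated 30 min with compound, then given a substrate mix of 0.016 mM NADPH and 2 mM alpha-KG for 80 min at room temperature; remaining NADPH was read by diaphorase/resazurin fluorescence.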
VDR inh: inhibitors of human vitamin D receptor; VDR-SRC2-3 peptide fluorescence polarization, 2 h; Potency, µM, hits mostly inhibitors; actives 0.93% (n = 400,000); P11473
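The screen uses fluorescence polarization to detect compounds that interfere with recruitment of the SRC2-3 coactivator peptide to VDR; plates are read after 2 h at room temperature.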
TrxR1 substrate: rat thioredoxin reductase 1 substrate activity; AID 588456; purified TrxR1 substrate turnover, NADPH consumption readout; Potency, µM (top dose mostly 114 µM); actives 0.01% (n = 390,000); O89049; also: nearly all actives have a fitted effect of over 50% in size
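Rat TrxR1, dispensed at 90 nM, was prereduced with 400 uM NADPH (final) for 5 min at ~22 deg C, then incubated with compound 15 min before 400 uM selenite. A first-read NADPH fluorescence drop versus no-compound background flagged substrates.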
Numbers stand for hits; 0 = inactive; ? = inconclusive; - = no result given; [ ] = dose if it differs, or a comment. Shown are actives, neighbours in structure and some others; about 5.2% of the full set was active somewhere. Calls follow the shape of the dose curve; as a rule, active = well fitted curve in the direction sought with a large enough effect; inconclusive = small, poorly fitted or top-dose-only effect, or another doubt; inactive = no such curve, though single readings can be large; an effect the other way counts as inactive or inconclusive.

SMILES	PLK1 PBD block	TrxR1 inh	Sfp inh	mIDH1 inhibitor	VDR inh	TrxR1 substrate
COC(=O)C(N)Cc1ccc(O)cc1 (stereo not drawn)	0	0	0	0	0	0
CCCCCc1c(C)c(C#N)c2nc3ccccc3n2c1-n1ccnc1C	0	?	0	0	0	0
Cc1cccc(NC(=O)c2ccc(-c3ccccc3[N+](=O)[O-])o2)c1	0	?	50.1µM	0	0	0
Cc1cc([N+](=O)[O-])ccc1NC(c1nnc(-c2ccccc2)o1)c1ccccc1F (stereo not drawn)	-	0	-	0	0	0
Cc1ccc(S(=O)(=O)c2c(N)n(Cc3ccco3)c3nc4ccccc4nc23)cc1C	0	11µM	35µM	0	0	0
Cc1c(C(=O)N2CCCCC2)c(S(=O)(=O)N2CCC(C)CC2)c(C)n1C	21.2µM	0	0	0	?	0
CC(C)CC[n+]1ccn(-c2nc3ccccc3nc2[N-]S(=O)(=O)c2ccccc2)c1	0	0	79µM	0	0	0
COC(=O)C1=C[C@@H](C(=O)OC)[C@@H]2C3=C(C(=O)[C@@]2(CC(C)C)NC(=O)c2ccccc2)[C@H](C)n2c(=O)n(-c4ccccc4)c(=O)n2[C@@H]3C1	-	0	0	-	0	0
Cc1noc(C)c1-c1ccc2ncnc(NC3CCCc4ccccc43)c2c1 (stereo not drawn)	-	-	0	-	-	-
O=C(c1ccccc1Cl)N(Cc1ccc(Br)cc1)N1C(=O)CCC1=O	0	0	0	0	0	0
C=CCn1c(-c2cccc(Cl)c2)n[nH]c1=S	0	?	0	0	0	0
c1ccc2c(c1)SCc1nnc(-c3ccncc3)n1-2	?	0	0	0	0	0
O=S(=O)(NCCNS(=O)(=O)c1cccs1)c1cccs1	0	0	0	0	0	0
Cc1ccc(NC(=O)CN(C)C(=O)c2cccc(Br)c2)cc1	30µM	0	0	0	0	0
CN(C(=S)NC(=O)c1ccc(Cl)cc1)C1CCCCC1	21.2µM	0	50.1µM	0	0	0
COc1ccc(N(C(=O)c2ccco2)C(C(=O)NC2CCCC2)c2cccs2)cc1OC (stereo not drawn)	?	?	40µM	0	0	0
O=C(CSc1nnc(Cc2cccs2)n1Cc1ccco1)Nc1ccc(Br)cc1	0	?	14.1µM	0	0	0
C#C[C@]1(O)CC[C@H]2[C@H]3CCC4=Cc5oncc5C[C@]4(C)[C@@H]3CC[C@]21C	-	-	0	-	0	-
COCC(=O)Nc1nnc(C2CCCCC2)s1	0	0	0	0	0	0
COc1cccc(C(=O)NCCSCc2c(F)cccc2Cl)c1	21µM	0	0	0	?	0
O=C(N/N=C/c1cccs1)c1ccccn1	0	0	50.1µM	0	0	0
CC(C)(C)NC(=O)NC(=O)CSc1ncc(C(F)(F)F)cc1Cl	29.9µM	0	0	0	?	0
Cc1noc(C)c1C(=O)N1CCC[C@@]2(CCN(Cc3nccs3)C2)C1	-	-	0	-	0	-
CCCN1C(=O)/C(=C/c2ccc(N3CCOCC3)cc2)NC1=S	0	0	0	0	0	0
CCOc1ccccc1CNC(=O)CCc1cn(Cc2ccc(Cl)cc2)c2ccccc12	-	0	-	0	0	0
Cc1ccc(N2C(=O)N(CC(=O)Nc3cccc(Cl)c3)C(=O)C2C)cc1 (stereo not drawn)	0	0	-	0	0	0
CN(C)/[N+]([O-])=N/Oc1ccc([N+](=O)[O-])cc1[N+](=O)[O-]	-	12.6µM	-	-	-	0
O=C(COC(=O)c1nc(Cl)c(Cl)c(Cl)c1Cl)NCc1ccccc1	0	44.7µM	-	0	0	0
C[C@H]1CN(C2CCCCC2)C(=O)[C@@H]1CC(=O)Nc1ccccc1	0	-	-	0	-	-
O=C(O)CN1C(=O)/C(=C\c2cccc(OCc3ccc(Cl)cc3Cl)c2)SC1=S	21µM	0	79µM	0	?	0
